# From PubChem
# RORg inh: inhibitors of mouse ROR gamma transcriptional activity; P51450; Drosophila S2 Gal4-RORgamma UAS-luciferase reporter, 20 h; Potency, µM (series often up to 53.6 µM), without a hit: at the top dose activity change, negative = inhibition, usual class: inhibitors; 310,000 tested, 5.4% active; further: nearly all actives have a fitted effect of over 60% in size
# Target sequence (P51450 whole entry, looked up, the tested form may be a part): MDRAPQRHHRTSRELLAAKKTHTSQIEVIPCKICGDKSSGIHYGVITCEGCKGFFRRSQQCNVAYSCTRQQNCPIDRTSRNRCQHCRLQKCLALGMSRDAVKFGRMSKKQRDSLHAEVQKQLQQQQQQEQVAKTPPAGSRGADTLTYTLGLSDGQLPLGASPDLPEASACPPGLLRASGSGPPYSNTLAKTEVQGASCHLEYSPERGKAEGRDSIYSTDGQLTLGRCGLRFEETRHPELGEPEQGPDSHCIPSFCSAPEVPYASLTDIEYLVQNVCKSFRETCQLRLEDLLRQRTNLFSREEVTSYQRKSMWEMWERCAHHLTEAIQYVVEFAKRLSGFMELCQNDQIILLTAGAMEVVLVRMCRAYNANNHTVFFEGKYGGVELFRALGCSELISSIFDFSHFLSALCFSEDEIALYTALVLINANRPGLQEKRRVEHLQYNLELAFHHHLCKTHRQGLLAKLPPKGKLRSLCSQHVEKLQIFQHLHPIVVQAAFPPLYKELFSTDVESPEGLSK
#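 ROR gamma transcriptional activity was tracked as Gal4-UAS luciferase output in stably transfected Drosophila Schneider cells, with compound added 1 hr before 700 uM copper sulfate induction and a 20 hr ambient-temperature incubation.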
# KinaseGlo FLuc: Kinase-Glo luciferase inhibition (counter-screen); Kinase-Glo luciferase, ATP luminescence, 8 min; Potency, µM (doses to about 38.3 µM), inactives show at the top dose activity change, negative = inhibition, actives largely listed as inhibitors; Q27757; 200,000 tested, 0.28% active; AID 1379; further: nearly all actives have a fitted effect of over 60% in size
#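 Inhibition of Kinase-Glo luciferase light generation was assessed at 10 uM ATP in pH 7.2 imidazole buffer, with luminescence measured after eight minutes at ambient temperature.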
# VP16 counter: counter-screen for ROR gamma inhibitors: Gal4-VP16 reporter; 310,000 tested, 3.5% active; Potency, µM (titrated, usually from 53.6 µM), inactives show at the top dose activity, negative = inhibition, most hits filed as inhibitors; Drosophila S2 Gal4-VP16 UAS-luciferase, luminescence, 20 h;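 further: Gal4-VP16 expression switched on by copper sulfate through the metallothionein promoter; nearly all actives have a fitted effect of over 50% in size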
# Numbers without * were called inactive; u = inconclusive; x = no result shown; [ ] = dose if it differs, or a comment. Compounds with a hit are over-represented: about 6.2% of the library has one in this group of screens. The call rests on the fitted dose curve; in most records, active means well fitted curve in the direction sought with a large enough effect; inconclusive means small, poorly fitted or top-dose-only effect, or another doubt; inactive means no such curve, though single readings can be large; an effect the other way counts as inactive or inconclusive. On the % scale 0 is the no-effect control and ±100 the full control effect; potency means the concentration at half of the fitted maximal effect.
SMILES,RORg inh,KinaseGlo FLuc,VP16 counter
c1ccc(-c2csc(NNC3=NCCCCC3)n2)cc1,u,-6%,u
CCOC(=O)c1c(-c2ccc(C)o2)csc1NC(=O)CN1CCCCC1,-6%,2%,2%
COc1ccc(C(=O)CC(=O)C(=O)Nc2ccc(C)cc2Cl)cc1,-9%,x,20%
O=C1C(=O)N(CCN2CCOCC2)C(c2ccncc2)/C1=C(/O)c1ccc2c(c1)OCO2 (stereo not given),7%,1%,-5%
COc1cc(OC)c(NC(=S)NCc2ccccc2)cc1Cl,11µM*,x,u
CC1CCC/C(=N\NC(=S)Nc2ccccc2)C1 (stereo not given),7.9µM*,1%,u
CCSc1ncc(Cl)c(C(=O)Nc2ccc(S(N)(=O)=O)cc2)n1,11%,x,7%
COC(=O)c1ccc(N=c2sc(C(=O)OC)cc(=O)n2C)cc1,5%,x,-1%
Cc1cc(Oc2ccc(Cl)cc2)nc(-c2ccccn2)n1,0.63µM*,x,5.6µM*
CC(=O)OCCCNc1cc(Sc2nc3ccccc3s2)c2nonc2c1[N+](=O)[O-],3.5µM*,1%,5µM*
CCOc1cc(NC(=S)NCC2CCCO2)c(OCC)cc1NC(=O)C1CC1 (stereo not given),11µM*,-2%,10%
CCCCN(CCCC)/C(N)=N/c1nc(C)cc(C)n1,-42%,0%,0%
CC(C)C(=O)NC(=S)Nc1ccccc1C(F)(F)F,5µM*,x,u
CCNC(=S)NN=C1CCC(C(C)(C)C)CC1 (stereo not given),8.9µM*,2%,3%
O=C1NC2=C(C(=O)CCC2)C(c2ccc([N+](=O)[O-])cc2)N1 (stereo not given),0%,x,8%
NC(=S)n1[nH]c(-c2ccc([N+](=O)[O-])cc2)c(N=Nc2cccc(Cl)c2)c1=O,0.4µM*,3%,7.1µM*
N/C(=N\OC(=O)c1cccc(Cl)c1)c1ccccn1,u,-29%,u
CC(NC(=O)c1ccc([N+](=O)[O-])o1)C12CC3CC(CC(C3)C1)C2 (stereo not given),2.5µM*,x,-13%
C[C@H]1[C@H](C)CC[C@]2(C=O)CC[C@]3(C)C(=CC[C@@H]4[C@@]5(C)C[C@@H](O)[C@H](O)[C@@](C)(CO)[C@@H]5CC[C@]43C)[C@H]12,-43%,x,u
O=C(c1ccco1)N1N=C(c2cccs2)CC1c1ccccc1O (stereo not given),1%,x,-15%
CC1CN(S(=O)(=O)c2cccc(C(=O)OCc3cc(=O)oc4cc(O)ccc34)c2)CC(C)O1 (stereo not given),1%,0%,-18%
O=C(NCCCCc1ccccc1)C1CCCC1,-21%[1.91 µM],x,17%
COc1ccc(C(=O)CC(=O)c2c(O)cc(OC)cc2OC)cc1,-9%[10 µM],x,-3%[10 µM]
COc1ccc(CNCc2ccc([N+](=O)[O-])cc2)cc1OC,-12%,x,-4%
CC(=O)c1c(-c2ccccc2)[nH]c2ccccc12,u,x,2%
SMILES,RORg inh,KinaseGlo FLuc,VP16 counter
COC(=O)NC(c1cccc(C)c1)C(C(C)=O)C(=O)OC (stereo not given),-1%[10 µM],x,-8%[10 µM]
CCCn1c(/C=C/c2ccco2)nc2ccccc21,-38%,-11%,u
CCc1ccc(OCC(=O)N/N=C(\C)c2ccc(-n3ccnc3)cc2)cc1,u,x,-14%
CCN(CC)CCN1CNC(=S)N(c2ccccc2OC)C1,-32%,x,-3%
CCCCCCC#CC1C=CC(OC(=O)OCC)C(COC(=O)OCC)O1 (stereo not given),u,x,8%[10 µM]
S=C(Nc1ccccc1Cl)N1CCCC(c2ccccc2)=N1,-20%,x,1%
Cc1ccc(NC(=S)NCc2ccc3c(c2)OCO3)cc1C,13µM*,-2%,u
CCCC(=O)NC(c1ccccc1Cl)c1ccc2cccnc2c1O (stereo not given),2.8µM*,x,4.5µM*
CCCOc1ccc(S(=O)(=O)NCc2ccc(OC)cc2)cc1,-8%,-8%,u
Cc1ccc(-c2nnc(CSc3nc(C(C)C)nc4sc(C)c(C)c34)o2)cc1,-12%,0%,3%
COc1cc(CNCc2cccnc2)ccc1OCC(=O)NC1CCCCC1,1%,4%,-6%[10 µM]
Nc1ccc2nc(-c3ccccc3)[nH]c2c1,13µM*,u,u
O=C(c1ccc([N+](=O)[O-])o1)N1CCc2ccccc2C1,-30%,x,7%
COc1ccc(S(=O)(=O)N2CCC(C(=O)NCCCN3CCOCC3)CC2)cc1,8%,x,-2%
CCOc1ccc(N=Cc2c(C)[nH]n(-c3nc4ccccc4[nH]3)c2=O)cc1,14µM*,8.9µM*,u
Nc1cc(=O)[nH]n1C1CCCCC1,0%,1%,-14%
O=C(c1cc(-c2ccc(Br)cc2)on1)N1CCOCC1,10µM*,x,u
Cn1cccc1/C=N/NC(=O)c1cc(-c2cccs2)nc2ccccc12,7.1µM*,3%,u
O=c1c2c(nc3c(-c4cccc(Br)c4)c[nH]n13)CCCC2,2.5µM*,3%,3.2µM*
O=C(Oc1ccccc1)N1CCC2(CCCN(c3ccccn3)C2)CC1,-28%,-1%,-4%
CCNC(=O)CCC(N)C(=O)O (stereo not given),1%,-3%,2%
O=C(O)CCCC(=O)Nc1ccc2c(c1)oc1ccccc12,11µM*,x,u
O=C(CSc1nnnn1-c1ccc(Cl)cc1)Nc1cccnc1Cl,u,0%,u
Cc1ccc(-n2cc(CN3CCNC(=O)CC3)c(-c3cccc(C)c3)n2)cc1,-4%,-1%,6%
CC(C)CN(C(=O)C(c1ccccc1)c1ccccc1)c1c(N)n(CC(C)C)c(=O)[nH]c1=O,6%,0%,4%
SMILES,RORg inh,KinaseGlo FLuc,VP16 counter
COc1ccc(S(=O)(=O)N(C)c2ccc(C(=O)Nc3cccnc3)cc2)cc1,u,x,4%
O=C(CCl)c1cc2c3c(c1)CC(=O)N3CCC2,2µM*,x,3.5µM*
Cc1ccc(-c2c(C(=O)N/N=C/c3ccoc3)nnn2-c2nonc2N)cc1,11µM*,x,u
O=C(CN1CCCc2ccccc21)N/N=C/c1ccc(F)cc1F,29%,x,-3%
CC(=O)c1ccc(-c2ccc(/C=C(/Sc3n[nH]c(C)n3)C(=O)O)o2)cc1,5.6µM*,x,u
COc1ccc(NC(=O)c2cc3cc(OC)ccc3oc2=N)cc1,-11%,6%,-17%
Cn1c(-c2ccccc2)cnc1N,13µM*,0%,-11%
COc1ccc(-c2nc3cnc(Oc4ccccc4)nc3n(CCC#N)c2=O)cc1,-15%,x,u
COc1cccc(CN(C)CC(=O)Nc2sc3c(c2C#N)CCC3)c1OC,1%,4%,5%
O=C(Nc1ccc(CN2CCOCC2)cc1)c1ccccc1F,0.63µM*,-6%,11µM*
Cc1cc(C(=O)N2CCCC(C(=O)c3cccc(C(F)(F)F)c3)C2)nc(C)n1 (stereo not given),14%,-2%,-10%
S=c1nc(C2CC2)[nH]c2ccccc12,3.5µM*,-3%,5.6µM*
CC(C)CN(C(=O)COc1cccc(-n2cnnn2)c1)C1CCS(=O)(=O)C1 (stereo not given),-21%,x,2%
CC(C)(C)C1CCC2(CC1)SCC(=O)N2c1ccccc1 (stereo not given),22%,-2%,0%
O=C(Nc1ccccc1)N1CC2(CCN(C(=O)c3cnccn3)CC2)C1,-2%,-3%,-6%
COc1ccc2c(c1)Cc1sc(NC(=O)c3cccs3)nc1-2,7.9µM*,-22%,u
COc1cccc(CN2CCN(CC#Cc3ccccc3)CC2CCO)c1 (stereo not given),-5%,x,1%
